Screening data as filed in PubChem BioAssay.
An excerpt weighted towards active compounds, which were near 11% of everything screened.
BAZ2B inh = inhibitors of human BAZ2B bromodomain; AlphaScreen BAZ2B-H3K14Ac peptide displacement; actives 4.4% (n = 360,000); Potency, µM (highest dose often 114 µM), for the others: at the top dose activity change, negative = inhibition, actives largely listed as inhibitors; AID 504333; Q9UIF8; further: on the % scale 0 is the no-effect control and ±100 the full control effect; nearly all actives have a fitted effect of over 60% in size
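AlphaScreen displacement of biotin-H3(5-23)K14Ac peptide (50 nM final) from BAZ2B (50 nM final) in PBS pH 7.4, 0.01% Tween-20; complex preformed 30 min RT, then compounds (top 110 uM) 30 min RT, beads 20 min dark.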
JMJD2A Tudor = JMJD2A Tudor domain (human) inhibition; O75164; AlphaScreen JMJD2A-Tudor / H3K4me3 peptide binding; Potency, µM (highest dose often 114 µM), for the others: at the top dose activity change, negative = inhibition, hits mostly inhibitors; actives 4.4% (n = 390,000); AID 504339; further: on the % scale 0 is the no-effect control and ±100 the full control effect; nearly all actives have a fitted effect of over 50% in size
G9a inh = blocks human histone lysine methyltransferase G9a. Q96KQ7. actives 8.8% (n = 350,000). Potency, µM (series often up to 102 µM), inactives show at the highest dose activity, negative = inhibition, usual class: inhibitors. G9a H3K9 monomethylation, AlphaScreen, 2 h; further: on the % scale 0 is the no-effect control and ±100 the full control effect; nearly all actives have a fitted effect of over 75% in size
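G9a (20 nM) was preincubated 15 min with compound, then reacted 2 h at room temperature with 500 nM biotin-H3K9 peptide and 20 µM SAM. Monomethyl-H3K9 detected by AlphaScreen using anti-H3K9me1 antibody.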
PLK1 PBD inh = inhibitors of human PLK1 polo-box domain binding; Plk1 PBD binding of FITC phosphopeptide, fluorescence polarization; Potency, µM, inactives show max response, negative = inhibition, hits mostly inhibitors; actives 2.8% (n = 360,000); further: series mostly up to about 57 µM; on the % scale 0 is the no-effect control and ±100 the full control effect; nearly all actives have a fitted effect of over 65% in size
Target sequence (P53350 whole entry, looked up, the tested form may be a part): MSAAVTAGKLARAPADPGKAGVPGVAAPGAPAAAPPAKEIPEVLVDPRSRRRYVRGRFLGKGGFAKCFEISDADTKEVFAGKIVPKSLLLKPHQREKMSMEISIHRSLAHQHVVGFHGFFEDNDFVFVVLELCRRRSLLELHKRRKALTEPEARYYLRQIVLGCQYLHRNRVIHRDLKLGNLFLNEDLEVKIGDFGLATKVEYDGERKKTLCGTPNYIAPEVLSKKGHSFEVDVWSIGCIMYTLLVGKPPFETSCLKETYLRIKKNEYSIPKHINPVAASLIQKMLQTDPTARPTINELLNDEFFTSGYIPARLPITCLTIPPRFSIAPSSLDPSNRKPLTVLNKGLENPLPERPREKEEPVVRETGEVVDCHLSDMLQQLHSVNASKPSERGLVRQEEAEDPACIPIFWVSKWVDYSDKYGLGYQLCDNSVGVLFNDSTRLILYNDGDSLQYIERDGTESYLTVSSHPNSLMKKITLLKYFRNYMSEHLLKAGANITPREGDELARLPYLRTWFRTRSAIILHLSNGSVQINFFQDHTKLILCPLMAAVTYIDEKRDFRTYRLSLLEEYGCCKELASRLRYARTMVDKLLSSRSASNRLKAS
HP1b chromo inh = inhibitors of HP1-beta chromodomain binding to methylated histone tails | actives 0.56% (n = 390,000) | AID 540317 | Potency, µM (highest dose often 114 µM), without a hit: top-dose activity change, negative = inhibition, hits mostly inhibitors | AlphaScreen HP1-beta / biotin-H3K9me3 peptide binding; further: nearly all actives have a fitted effect of over 70% in size
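Compound inhibition of the preformed complex between 50 nM HP1-beta and 50 nM biotinylated H3K9me3 peptide was read by AlphaScreen. Buffer was PBS pH 7.4 with 0.01% Tween-20. Incubations ran 30 min at room temperature, with 10 ug/mL donor/acceptor beads.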
VDR inhibitor = inhibitors of human vitamin D receptor; P11473; VDR-SRC2-3 peptide fluorescence polarization, 2 h; Potency, µM, for the others: max response, negative = inhibition, hits mostly inhibitors; actives 0.93% (n = 400,000); further: on the % scale 0 is the no-effect control and ±100 the full control effect
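Reagent solutions, kept cold and dark, are dispensed first; compounds are then pinned in at 23 nl, plates briefly spun, and incubated 2 h at ambient temperature. Inhibition of VDR–SRC2-3 peptide binding is read by fluorescence polarization.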
* hit, by the source's call; ! = not active in a repeat; [ ] = dose if it differs, or a comment. The call rests on the fitted dose curve; in most records, active means well fitted curve in the direction sought with a large enough effect; inconclusive means small, poorly fitted or top-dose-only effect, or another doubt; inactive means no such curve, though single readings can be large; an effect the other way counts as inactive or inconclusive. Potency means the concentration at half of the fitted maximal effect.

What do the screens show for `Oc1ccccc1Cc1c(O)ccc2ccccc12`?
BAZ2B inh: -2%; JMJD2A Tudor: -26%; G9a inh: 10%[2.33 µM]; PLK1 PBD inh: -5%; HP1b chromo inh: 16%; VDR inhibitor: -17%

Results for Cc1ccc(S(=O)(=O)Oc2ccc(/C=C3/C(=N)N4C(=NC3=O)SN=C4S(C)(=O)=O)cc2)cc1 ?
BAZ2B inh: inconclusive; JMJD2A Tudor: inconclusive; PLK1 PBD inh: 21µM*; HP1b chromo inh: -7%[57 µM]; VDR inhibitor: inconclusive

How did Cc1ccc(Cl)c2c1N[C@@H](c1ccc(C(=O)O)cc1)[C@H]1CC=C[C@@H]21 do in these assays?
BAZ2B inh: inconclusive; JMJD2A Tudor: inconclusive; G9a inh: inconclusive; HP1b chromo inh: 5%; VDR inhibitor: -30%

Results for COC(=O)c1ccc(CSc2nnc(SCc3ccc(C(=O)OC)o3)s2)o1 ?
BAZ2B inh: -5%; JMJD2A Tudor: -15%; G9a inh: -38%[59 µM]; PLK1 PBD inh: -21%; HP1b chromo inh: 6%; VDR inhibitor: -9%

What do the screens show for `CSc1nc(=S)c2[nH]c(=S)[nH]c2[nH]1`?
BAZ2B inh: 79µM*; JMJD2A Tudor: 25µM*; G9a inh: 0.63µM*; PLK1 PBD inh: 2.7µM*; HP1b chromo inh: 20µM*; VDR inhibitor: inconclusive

What do the screens show for `CC(NC(=O)c1cnccn1)c1ccc(S(N)(=O)=O)cc1` (configuration not stated)?
BAZ2B inh: 1%; JMJD2A Tudor: -7%[11.4 µM]; PLK1 PBD inh: 27µM*; HP1b chromo inh: 14%; VDR inhibitor: -22%

Results for CC(=O)c1cccc(NC(=S)NC(=O)c2cccc(C)c2)c1 ?
BAZ2B inh: -37%; JMJD2A Tudor: inconclusive; G9a inh: 25µM*; PLK1 PBD inh: -12%; HP1b chromo inh: -14%; VDR inhibitor: -19%

Results for COc1cc(C(=O)N2CCc3c([nH]c4ccccc34)C2c2ccc(F)cc2)cc(OC)c1OC (configuration not stated) ?
BAZ2B inh: -13%; JMJD2A Tudor: inconclusive; G9a inh: inconclusive; HP1b chromo inh: 7%[57 µM]; VDR inhibitor: 11%

Results for CC(NCC(O)COc1ccccc1)C1COc2ccccc2O1 (configuration not stated) ?
BAZ2B inh: -17%; JMJD2A Tudor: -7%; G9a inh: -11%; PLK1 PBD inh: 1%; HP1b chromo inh: 23%; VDR inhibitor: -2%

How did CCN1CCN(C(=O)c2ccc3c(c2)c(C)c(C)n3Cc2ccccc2)CC1 do in these assays?
BAZ2B inh: inconclusive; JMJD2A Tudor: inconclusive; G9a inh: 35µM*; PLK1 PBD inh: -2%; HP1b chromo inh: inconclusive; VDR inhibitor: 2%

Results for c1csc(-c2cnc3ccccc3n2)c1 ?
BAZ2B inh: 32%; JMJD2A Tudor: 18%; G9a inh: 36%[59 µM]; PLK1 PBD inh: -5%; HP1b chromo inh: 31%; VDR inhibitor: -1%

Results for COc1ccc(OC)c(C(=O)/C=C/c2cccnc2)c1 ?
BAZ2B inh: -40%; JMJD2A Tudor: -8%; G9a inh: 50µM*; PLK1 PBD inh: -12%; HP1b chromo inh: 35%; VDR inhibitor: inconclusive

How did CCCOc1ccc(NC(=O)CC2C(=O)N(c3cccc(C)c3)C(=O)N2CCc2ccncc2)cc1 (configuration not stated) do in these assays?
BAZ2B inh: -17%; JMJD2A Tudor: -18%; G9a inh: inconclusive; HP1b chromo inh: 29%; VDR inhibitor: 18%

How did CCOc1nc(-c2ccccc2)c2cc(C)ccc2n1 do in these assays?
BAZ2B inh: 41%; JMJD2A Tudor: 7%; G9a inh: 114%; PLK1 PBD inh: 3%; HP1b chromo inh: 43%; VDR inhibitor: -22%

What do the screens show for `CN(C)c1ccc(C(=O)N/N=C/c2ccccn2)cc1`?
BAZ2B inh: 6%; JMJD2A Tudor: -24%; G9a inh: 7.9µM*; PLK1 PBD inh: 1%; HP1b chromo inh: 41%; VDR inhibitor: -9%

What do the screens show for `COc1cccc(NC(=O)CSc2nnc(NC(=O)c3ccco3)s2)c1`?
BAZ2B inh: -1%; JMJD2A Tudor: -4%; PLK1 PBD inh: -1%; HP1b chromo inh: 17%; VDR inhibitor: -1%

What do the screens show for `COc1ccccc1N1CCN(C(=O)c2ccc3nc[nH]c3c2)CC1`?
BAZ2B inh: 4%; JMJD2A Tudor: -1%; G9a inh: 8%[59 µM]; PLK1 PBD inh: -6%; HP1b chromo inh: 51%; VDR inhibitor: -16%

How did CCCCN(C)CCNC(=O)c1nn(-c2ccc(OC)c(Cl)c2)c(=O)c2c1c1ccccc1n2C do in these assays?
JMJD2A Tudor: -26%; G9a inh: 1%[59 µM]; HP1b chromo inh: 34%; VDR inhibitor: -5%

What do the screens show for `COc1cc(/C=N/N2CCN(c3ccccc3)CC2)cc(OC)c1OC(C)=O`?
BAZ2B inh: 45µM*; JMJD2A Tudor: 56µM*; G9a inh: 18%[0.501 µM]; PLK1 PBD inh: -5%; HP1b chromo inh: inconclusive; VDR inhibitor: -9%

How did Cc1ccc2c(=O)cc(C(=O)Nc3ccc(S(=O)(=O)Nc4onc(C)c4C)cc3)oc2c1C do in these assays?
BAZ2B inh: -34%; JMJD2A Tudor: 56µM*; G9a inh: -37%[59 µM]; HP1b chromo inh: 10%; VDR inhibitor: 5%

How did Cc1ccccc1NC(=O)Cc1nnc(SCC(=O)NC2CCCC2)n1C do in these assays?
BAZ2B inh: 0%; JMJD2A Tudor: -1%; G9a inh: 14%; PLK1 PBD inh: -4%; HP1b chromo inh: 3%; VDR inhibitor: 45%

How did COC(=O)c1ccc(C2NC(C(=O)O)CS2)cc1 (configuration not stated) do in these assays?
BAZ2B inh: inconclusive; JMJD2A Tudor: 6.3µM*; G9a inh: 3.5µM*; PLK1 PBD inh: -7%; HP1b chromo inh: -63%; VDR inhibitor: inconclusive

How did CCOC(=O)c1c(C)[nH]c(C)c1S(=O)(=O)N(C)CC(=O)Nc1ccc(C)cc1C do in these assays?
BAZ2B inh: -11%; JMJD2A Tudor: -9%; G9a inh: 0%[59 µM]; HP1b chromo inh: 22%; VDR inhibitor: 13%

How did S=C(NCc1ccco1)N1CCN(Cc2ccco2)CC1 do in these assays?
BAZ2B inh: inconclusive; JMJD2A Tudor: 4.5µM*; G9a inh: 7.1µM*; PLK1 PBD inh: -4%; HP1b chromo inh: inconclusive; VDR inhibitor: -6%

What do the screens show for `O=C1N(Cc2ccccc2)c2ccccc2OC1(F)F`?
PLK1 PBD inh: -3%

How did Nc1nc(SCc2ccccc2Cl)ns1 do in these assays?
BAZ2B inh: -6%; JMJD2A Tudor: -21%[57.1 µM]; G9a inh: inconclusive; PLK1 PBD inh: 30µM*; HP1b chromo inh: 60%; VDR inhibitor: -6%

How did Cc1ccccc1/C=C(\C#N)c1nc(-c2ccc(Cl)cc2)cs1 do in these assays?
BAZ2B inh: 49%; JMJD2A Tudor: 71%; G9a inh: 133%[59 µM]; HP1b chromo inh: 111%; VDR inhibitor: -14%

How did O=C(c1ccccc1)c1ccc2nc(Nc3ccccc3Cl)c3nncn3c2c1 do in these assays?
BAZ2B inh: 1%; JMJD2A Tudor: -16%; G9a inh: -5%[59 µM]; HP1b chromo inh: 33%; VDR inhibitor: 0%
